Reference: PubChem BioAssay (NCI)
The panel holds about 79,000 compounds, 15% with a hit somewhere; the sample as a whole holds those more often. Calls of active or inactive are those of the source. No stated cut-off is given here; in the data, active means growth inhibition above about 70%; inactive means the rest.

Columns and labels:
[1] = NCI Yeast Anticancer Drug Screen. Data for the rad50 strain (AID 155);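 further: 0% = growth of vehicle-only cultures of the same strain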; details: S. cerevisiae rad50 strain growth inhibition; at 50.0 µM; stronger effect = higher value
How it was run: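 A DNA repair-deficient yeast mutant serves as the test organism; compound-induced growth inhibition is calculated against vehicle-treated cells.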

[2] = NCI Yeast Anticancer Drug Screen. Data for the mec2-1 strain (AID 157); details: S. cerevisiae mec2-1 strain, at 50.0 µM, stronger effect = higher value
How it was run: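 Readout is yeast growth inhibition, normalised to vehicle-treated controls, in the mec2-1 strain exposed to compound.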

[3] = NCI Yeast Anticancer Drug Screen. Data for the sgs1 mgt1 strain (AID 161);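 further: 0% = growth of cultures given vehicle only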; details: S. cerevisiae sgs1 mgt1 strain, at 50.0 µM, stronger effect = higher value
How it was run: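 Compounds are added to genetically altered yeast, and growth is compared with cultures given vehicle alone to give percent inhibition.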

[4] = NCI Yeast Anticancer Drug Screen. Data for the cln2 rad14 strain (AID 165);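 further: 0% = growth equal to vehicle treated cultures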; details: S. cerevisiae cln2 rad14 strain, at 50.0 µM, stronger effect = higher value
How it was run: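 Relative to vehicle controls, growth inhibition of compound-treated cln2 rad14 yeast was recorded.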

[5] = NCI Yeast Anticancer Drug Screen. Data for the bub3 strain (AID 167); details: S. cerevisiae bub3 mutant strain, at 50.0 µM, stronger effect = higher value
How it was run: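 Inhibition values come from growth of compound-treated mutant yeast normalised to vehicle-treated controls.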

[6] = NCI Yeast Anticancer Drug Screen. Data for the mlh1 rad18 strain (AID 175); details: S. cerevisiae mlh1 rad18 strain growth inhibition; at 50.0 µM; stronger effect = higher value
How it was run: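 Test agents were incubated with a yeast strain of defined genotype (DNA damage repair defect). Inhibition of growth was derived by comparison with vehicle-exposed cultures.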

Measured: growth inhibition

CN(C)CCCNC(=O)c1cc(NC(=O)c2cc(NC(=O)c3cc(NC(=O)CCCn4ccc(CO)c4CO)cn3C)cn2C)cn1C
inactive: [1] 6.6% | [2] -8.6% | [3] -5.35% | [4] 31.6% | [5] 4.8% | [6] 8.35%

CCCCC(CC)CN(CCOC(=O)c1cc2ccccc2oc1=O)CC(CC)CCCC (stereo unspecified)
inactive: [1] 20.8% | [2] -4.2% | [3] 48.8% | [4] 55% | [5] 20.8% | [6] 31.8%

CC1CC(=O)Nc2ncnc(N)c21 (stereo unspecified)
inactive: [1] -25.1% | [2] -2.45% | [3] 2.3% | [4] -4.7% | [5] 5.3% | [6] -9%

CCCCCCCCNC(C(=O)c1ccc(Cl)cc1)c1ccc(Cl)cc1 (stereo unspecified)
inactive: [1] 8.05% | [2] 17.4% | [3] 21.6% | [4] -18.3% | [5] -8% | [6] 25.8%

CC(C)(NC(=O)OC12CC3CC(CC(C3)C1)C2)C(=O)O
inactive: [1] -11.1% | [2] -20.1% | [3] 3.1% | [4] -12.6% | [5] 3.45% | [6] -5.35%

COc1ccc(-c2nc(-c3cc4c(ccc5ccccc54)oc3=O)cs2)cc1
inactive: [1] 24.4% | [2] 18.5% | [3] 1.45% | [4] 15% | [5] 0.9% | [6] -41.5%

CCCOC(=O)c1ccccc1C=O
inactive: [1] -12.1% | [2] -3.5% | [3] -18.6% | [4] -49.9% | [5] -10.3% | [6] 23.4%

Cn1cnc([N+](=O)[O-])c1SC1=NCCS1
inactive: [1] 7.8% | [2] -1.4% | [3] 10.2% | [4] 25.3% | [5] 22.9% | [6] -7.5%

COc1ccc(/C=N/O)cc1OC
inactive: [1] -1.8% | [2] 14.8% | [3] -2.15% | [4] 11.8% | [5] 10.9% | [6] 5.95%

Nc1ccn(C2OC(COC(=O)C34CC5CC(CC(C5)C3)C4)C(O)C2O)c(=O)n1 (stereo unspecified)
inactive: [1] -14.5% | [2] 0.4% | [3] -35.5% | [4] -2.4% | [5] -31.2% | [6] 6.3%

COc1cc2c(c(O)c1OC)C(=O)[C@@H]1CCC(=O)N1C2c1ccccc1 (stereo partly specified)
inactive: [1] 19.1% | [2] 2.7% | [3] 19.4% | [4] 13.1% | [5] 11.3% | [6] -18.4%

O=C(OCCN1CCCCC1)C(c1ccccc1)C1(O)CCSCC1 (stereo unspecified)
inactive: [1] 9.6% | [2] 22.9% | [3] 32.6% | [4] 25.9% | [5] 17.9% | [6] 5.15%

CCN(CC)CCSC(=O)c1ccc([N+](=O)[O-])cc1
inactive: [1] 20.1% | [2] 7.7% | [3] 15.6% | [4] 19.8% | [5] 38.5% | [6] 8.1%

CCOc1ccc2nc(NC(=O)C(=O)C(C(=O)c3ccccc3-c3ccccc3)C3OC(=O)c4ccccc43)sc2c1 (stereo unspecified)
inactive: [1] -18.7% | [2] 23.9% | [3] -19% | [4] 23.1% | [5] -32.1% | [6] -28.6%

O=c1c2cc(S(=O)(=O)Nc3c(Cl)cccc3Cl)ccc2ncn1NS(=O)(=O)c1ccc2ccccc2c1
inactive: [1] -21.8% | [2] -8.6% | [3] -12.4% | [4] 10.4% | [5] -7.9% | [6] -3.75%

Cc1ccc(N(C)S(=O)(=O)c2ccc([N+](=O)[O-])cc2)cc1
inactive: [1] 8.4% | [2] -2.65% | [3] 29.1% | [4] 21.1% | [5] 42.1% | [6] 26.2%

Clc1ccc(-c2ccncc2)cc1
inactive: [1] 17.1% | [2] -9.15% | [3] 7.2% | [4] -69.7% | [5] 13.1% | [6] 5.7%

CC(NC(=O)C(CSCc1ccccc1)NC(=O)OCc1ccccc1)C(=O)OCc1ccccc1 (stereo unspecified)
inactive: [1] -38% | [2] -9.7% | [3] -11.2% | [4] 24.4% | [5] -3.05% | [6] 10.8%

O=S(=O)([N-]c1nc2ccccc2nc1-[n+]1ccccc1)c1ccccc1
inactive: [1] 14% | [2] -0.2% | [3] 14.7% | [4] -7.25% | [5] -2.2% | [6] -22.6%

CC[O-].CC[O-].O=C1C=C([O-])C(=O)c2ccccc21.O=C1C=C([O-])C(=O)c2ccccc21.[Ti+4]
inactive: [1] 17.3% | [2] 14.3% | [3] 15.4% | [4] 26.2% | [5] 30.4% | [6] 4.9%

CCN1c2nc3ccccc3nc2N(CC)c2nc3ccccc3nc21
inactive: [1] -30.1% | [2] 12.5% | [3] 23.9% | [4] 6.55% | [5] 3.45% | [6] 5.3%

C=CCOc1cc2c(cc1Cc1cc(OC)c(OC)c(OC)c1)OCO2
inactive: [1] 22.9% | [2] -20.8% | [3] 49.6% | [4] 9.85% | [5] 37.6% | [6] 55.2%

CN(C)c1ccc(C=Nc2cc(S(=O)(=O)O)cc3cc(S(=O)(=O)O)cc(O)c23)cc1
inactive: [1] -22.9% | [2] -9.7% | [3] -14.7% | [4] 31.6% | [5] 12.4% | [6] 8.85%

N#CCCn1cnc2c(Cl)ncnc21
inactive: [1] -10.2% | [2] 5.15% | [3] -18.2% | [4] -12.7% | [5] -7% | [6] -2.6%

O=C(CC(=O)c1ccccc1)Nc1cccnc1
inactive: [1] -21.2% | [2] 8.9% | [3] -0.3% | [4] -21.2% | [5] -1.8% | [6] -6.95%

OC1(c2ccc(C3(O)C(c4ccccc4)=C(c4ccccc4)C(c4ccccc4)=C3c3ccccc3)cc2)C(c2ccccc2)=C(c2ccccc2)C(c2ccccc2)=C1c1ccccc1
inactive: [1] 5.6% | [2] -1.75% | [3] -1.7% | [4] -6.6% | [5] -2.15% | [6] 9.85%

CC(=O)c1c(P(=O)(OC(C)C)OC(C)C)nn(-c2ccc([N+](=O)[O-])cc2)c1C
inactive: [1] 59.1% | [2] 20.1% | [3] 22.1% | [4] -0.95% | [5] 14.2% | [6] 32.2%

COc1ccc(C(O)S(=O)(=O)O)cc1 (stereo unspecified)
inactive: [1] -1.1% | [2] -13.9% | [3] -9.9% | [4] -6.75% | [5] -22.1% | [6] 1.2%

CN(C(=O)Cl)c1ccccc1
inactive: [1] 9.1% | [2] -9.35% | [3] 7.8% | [4] 8.6% | [5] 16.8% | [6] 16.8%

Cc1[nH]c(=O)[nH]c1C(=O)c1ccc(-n2ccnc2)cc1
inactive: [1] -1.45% | [2] -9.75% | [3] 16.1% | [4] 16.2% | [5] 5.25% | [6] -9.15%

Cc1cc2c(cc1Cl)SSc1cc(Cl)c(C)cc1S(=O)(=O)Nc1nc(N)nn1C(O)n1nc(N)nc1NS2(=O)=O
inactive: [1] 7.65% | [2] 11.4% | [3] 9.1% | [4] 20.7% | [5] 30.4% | [6] 0.45%

Fc1ccc(/C=C/c2ccc(/C=C/c3ccc(F)cc3)nn2)cc1
inactive: [1] 18.4% | [2] -4.2% | [3] 7.8% | [4] -13.1% | [5] 5.15% | [6] -1.5%

CC[n+]1ccccc1Br
inactive: [1] 19.2% | [2] 18.6% | [3] 10.1% | [4] -7.4% | [5] 6.05% | [6] 18.6%

CN(C)CC(c1ccccc1)C(O)(c1ccccc1)c1ccccc1 (stereo unspecified)
inactive: [1] -5.65% | [2] -2.75% | [3] -1% | [4] -45.9% | [5] -18% | [6] 3.05%

O=c1[nH]c2ccccc2[nH]1
inactive: [1] -18.8% | [2] -14.9% | [3] -7.6% | [4] -28% | [5] -13.2% | [6] -14.4%

O=C1CC(c2ccccc2)=NCCN1
inactive: [1] -9.2% | [2] 16.2% | [3] 11.9% | [4] -3.55% | [5] -19.4% | [6] -7.25%
